# Reference: the supplement of paper PMC10037445
# Values joined by “and” are separate entries in the source; they are usually repeats but may differ in a detail not shown here. Equal values may be shown once. Over roughly 2,900 compounds, “NF-kB SEAP reporter activity, fold change vs agonist alone” has its median near 0.99; the highest 2% begin near 2.6. The full list was thinned out, with the highest values kept by preference.
# Legend:
# [1] = tested on: RAW-Dual; test: NF-kB SEAP reporter activity, fold change vs agonist alone; higher = enhanced NF-kB activity; conditions: library stock concentration (final ~1000-fold dilution): 10 mM
# Method in brief: (§1)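 Supernatant from RAW-Dual macrophages was read after 20 hours for IRF by QuantiLuc luminescence and for NF-κB by QuantiBlue absorbance at 620 nm. The cells (50,000 cells/well in DMEM, 384-well plates, 37 °C, 5% CO2) had received 50 nL of library stock by pin tool and, 1 h later, a PRR agonist. Reporter activity is expressed relative to agonist-alone wells as fold change, and wells were flagged cytotoxic if IncuCyte confluency was under 70% of agonist controls in both mask sets.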
# [2] = tested on: RAW-Dual; test: NF-kB SEAP reporter activity, fold change vs agonist alone; cytotoxicity flag (confluency mask): not cytotoxic; higher = enhanced NF-kB activity
# Method in brief: as §1
# [3] = tested on: RAW-Dual; test: NF-kB SEAP reporter activity, fold change vs agonist alone; cytotoxicity flag (confluency mask): cytotoxic (confluency <70% of control); higher = enhanced NF-kB activity
# Method in brief: as §1
# [4] = cytotoxicity flag (confluency mask): not cytotoxic, agonist: Imiquimod (TLR7) […]
# [5] = cytotoxicity flag (confluency mask): not cytotoxic, agonist: MPLA (TLR4) […]
# [6] = agonist: ODN 1826 (TLR9) 0.5 ug/mL
# [7] = agonist: Pam2CSK4 (TLR2/6) 0.1 ug/mL
# [8] = agonist: Pam3CSK4 (TLR2/1) 0.1 ug/mL
structure (smiles),measurement,setting,value
O=C1C2C3CCC(C3)C2C(=O)N1CC1CCCCC1CN1CCN(c2nsc3ccccc23)CC1 (stereo not given),NF-kB SEAP reporter activity,[1]; [4],0.878
same,NF-kB SEAP reporter activity,[1]; [5],1.06
O=C1C2C3CCC(C3)C2C(=O)N1CC1CCCCC1CN1CCN(c2nsc3ccccc23)CC1 (stereo not given) (library stock concentration (final ~1000-fold dilution): 10 mM),NF-kB SEAP reporter activity,[2]; agonist: LPS (TLR4) 0.1 ug/mL,0.728
same,NF-kB SEAP reporter activity,[2]; [6],0.931
same,NF-kB SEAP reporter activity,[2]; [7],0.983
same,NF-kB SEAP reporter activity,[2]; [8],1.07
Cc1oncc1C(=O)Nc1ccc(C(F)(F)F)cc1,NF-kB SEAP reporter activity,[1]; [4],1.24
same,NF-kB SEAP reporter activity,[1]; [5],1.15
CC(ONC(=O)c1cc(C(F)(F)F)cc(C(F)(F)F)c1)C(=O)Nc1ccc(Cl)cc1 (stereo not given),NF-kB SEAP reporter activity,[1]; [4],0.98
same,NF-kB SEAP reporter activity,[1]; [5],1.4
CC(ONC(=O)c1cc(C(F)(F)F)cc(C(F)(F)F)c1)C(=O)Nc1ccc(Cl)cc1 (stereo not given) (library stock concentration (final ~1000-fold dilution): 10 mM),NF-kB SEAP reporter activity,[2]; agonist: LPS (TLR4) 0.1 ug/mL,1.45
same,NF-kB SEAP reporter activity,[2]; [6],0.913
same,NF-kB SEAP reporter activity,[2]; [7],0.239
same,NF-kB SEAP reporter activity,[2]; [8],0.6
O=C(Nc1ccncc1)c1cc([N+](=O)[O-])ccc1Cl (library stock concentration (final ~1000-fold dilution): 10 mM),NF-kB SEAP reporter activity,[2]; agonist: LPS (TLR4) 0.1 ug/mL,0.801
same,NF-kB SEAP reporter activity,[2]; [6],0.584
same,NF-kB SEAP reporter activity,[2]; [7],0.853
same,NF-kB SEAP reporter activity,[2]; [8],0.69
O=C(Nc1cc(C(F)(F)F)ccc1C(F)(F)F)c1cc(Br)ccc1O,NF-kB SEAP reporter activity,"[1]; cytotoxicity flag (confluency mask): cytotoxic (confluency <70% of control), agonist: Imiquimod (TLR7) […]",0.255
same,NF-kB SEAP reporter activity,"[1]; cytotoxicity flag (confluency mask): cytotoxic (confluency <70% of control), agonist: MPLA (TLR4) […]",2.3
Cl.NCCOc1ccc(Cl)cc1C(=O)Nc1ccc([N+](=O)[O-])cc1Cl (library stock concentration (final ~1000-fold dilution): 10 mM),NF-kB SEAP reporter activity,[2]; agonist: LPS (TLR4) 0.1 ug/mL,1.29
same,NF-kB SEAP reporter activity,[2]; [6],0.59
same,NF-kB SEAP reporter activity,[2]; [7],0.918
same,NF-kB SEAP reporter activity,[2]; [8],0.91
Cl.Nc1ccc(Cl)cc1C(=O)C(F)(F)F (library stock concentration (final ~1000-fold dilution): 10 mM),NF-kB SEAP reporter activity,[2]; agonist: LPS (TLR4) 0.1 ug/mL,1.2
same,NF-kB SEAP reporter activity,[2]; [6],1.04
same,NF-kB SEAP reporter activity,[2]; [7],1.01
same,NF-kB SEAP reporter activity,[2]; [8],0.971
O=C(Nc1cc(C(F)(F)F)ccc1N1CCCCC1)c1ccncc1 (library stock concentration (final ~1000-fold dilution): 10 mM),NF-kB SEAP reporter activity,[2]; agonist: LPS (TLR4) 0.1 ug/mL,0.802
same,NF-kB SEAP reporter activity,[2]; [6],0.875
same,NF-kB SEAP reporter activity,[2]; [7],0.764
same,NF-kB SEAP reporter activity,[2]; [8],0.771
O=C(Nc1ccc([N+](=O)[O-])cc1Cl)c1cc(Cl)ccc1O (library stock concentration (final ~1000-fold dilution): 10 mM),NF-kB SEAP reporter activity,[2]; agonist: LPS (TLR4) 0.1 ug/mL,6.96
same,NF-kB SEAP reporter activity,[2]; [6],0.713
same,NF-kB SEAP reporter activity,[2]; [7],0.379
same,NF-kB SEAP reporter activity,[2]; [8],0.527
O=C(Nc1cc(C(F)(F)F)ccc1C(F)(F)F)c1cc(Br)ccc1O (library stock concentration (final ~1000-fold dilution): 10 mM),NF-kB SEAP reporter activity,[3]; agonist: LPS (TLR4) 0.1 ug/mL,2.68
same,NF-kB SEAP reporter activity,[3]; [6],1.82
same,NF-kB SEAP reporter activity,[3]; [7],0.573
same,NF-kB SEAP reporter activity,[3]; [8],0.839
O=C(Nc1cc(C(F)(F)F)ccc1N1CCCCC1)c1ccncc1,NF-kB SEAP reporter activity,[1]; [4],0.957
same,NF-kB SEAP reporter activity,[1]; [5],1.01
O=C(Nc1ccncc1)c1cc([N+](=O)[O-])ccc1Cl,NF-kB SEAP reporter activity,[1]; [4],0.837
same,NF-kB SEAP reporter activity,[1]; [5],0.684
O=C(Nc1cc(C(F)(F)F)cc(C(F)(F)F)c1)c1cc(Cl)ccc1O (library stock concentration (final ~1000-fold dilution): 10 mM),NF-kB SEAP reporter activity,[3]; agonist: LPS (TLR4) 0.1 ug/mL,4.53 and 3.94
same,NF-kB SEAP reporter activity,[3]; [6],1.84 and 1.74
same,NF-kB SEAP reporter activity,[3]; [7],1.25 and 1.03
same,NF-kB SEAP reporter activity,[3]; [8],1.99 and 1.13
O=C(Nc1ccc([N+](=O)[O-])cc1Cl)c1cc(Cl)ccc1O,NF-kB SEAP reporter activity,[1]; [4],1
same,NF-kB SEAP reporter activity,[1]; [5],1.05
